# PubChem BioAssay AID651958 (The Scripps Research Institute Molecular Screening Center, 2012)
# Among all 370,000 compounds or so, about 2,000 (0.54%) were called active. The entries come from a sample that favours actives as a whole. Unmarked numbers belong to inactive results. No stated cut-off is given here; in the data, active means inhibition above about 30%; inactive means the rest.
# Test system: Crimean-Congo hemorrhagic fever virus L polyprotein viral ovarian tumor (vOTU) protease domain
# Test: CCHFV vOTU protease inhibitors, primary screen, biochemical, Pep-AMC substrate, fluorescence (AID 651958); further: 0% = vehicle wells with enzyme and 100% = no enzyme wells
# Details: at 11.5 µM, hits give high values
row,SMILES,inhibition
1,CCN(CC(=O)Nc1c(F)cccc1F)C(=O)c1ccc(-c2ccccc2)cc1,-7.05%
2,CCCCCC(=O)N1C[C@H](O)[C@@H](n2cc(COC(=O)c3ccccc3)nn2)C[C@@H]1c1ccc(C)cc1,30.5% (active)
3,CCCn1c(=O)c2ccccc2n2c(SCC(=O)/C(C#N)=C(\C)N)nnc12,-9.66%
4,COc1ccc(C(=O)OCCN(C)C2CN(Cc3cn(Cc4cccc(C)c4)nn3)S(=O)(=O)C2)cc1OC (stereo unspecified),-1.74%
5,CCCCn1ccnc1C(=O)c1cccc(S(=O)(=O)N2c3ccccc3CC2C)c1 (stereo unspecified),26.1%
6,Cc1ccc(S(=O)(=O)N2CCC(=O)N([C@H](COCc3ccccc3)C(C)C)CC2)cc1,3.62%
7,Cc1cc(C)cc(NC(=S)NCCCN2CCOCC2)c1,0.01%
8,CC(C)NS(=O)(=O)c1ccc(NC(=O)C2CCCCC2)cc1,-0.67%
9,Cc1cc(=O)[nH]c(SCC(=O)Nc2ccc(Cl)cc2C)n1,-2.3%
10,CC(=O)NC(C(=O)NCC(N)=O)C(C)C (stereo unspecified),3.21%
11,CN1CCN(Cc2nc3cc(NC(=O)COc4ccc([N+](=O)[O-])cc4)ccc3n2C)CC1,33.6% (active)
12,CN(Cc1c(F)cccc1Cl)C(=O)COC(=O)Cn1cnc2ccccc2c1=O,-6.54%
13,COC(=O)CN1C(=O)C2(C(C(=O)OC)=C(N)Oc3ccccc32)C2=C1CC(C)(C)CC2=O (stereo unspecified),-11.2%
14,COc1cc(NC(=O)COC(=O)c2ccc([N+](=O)[O-])s2)cc(OC)c1OC,113% (active)
15,CC(C)CC1(C)NC(=O)N(CC(=O)Nc2ccc3c(c2)OCCO3)C1=O (stereo unspecified),-6.35%
16,COc1ccc(CCN2C(=O)N(c3ccc(OC)cc3)C(=O)C2CC(=O)Nc2ccc(OC)cc2)cc1 (stereo unspecified),4.43%
17,CC(=O)N1Cc2cc(C(=O)NCc3cccc(F)c3)nc(-c3cccc(C4=CCCCC4)c3)c2[C@H]1CCO,9.9%
18,CC(Sc1nncn1C)C(=O)Nc1ccccc1-c1ccccc1 (stereo unspecified),3.71%

row,SMILES,inhibition
1,CNc1ccc(SC#N)cc1,7.09%
2,COCCNC(=O)Nc1ccc2nc(-c3ccco3)c(-c3ccco3)nc2c1,36% (active)
3,COc1ccc(F)cc1C(=O)C1CCCN(C(=O)CCc2ccccn2)C1 (stereo unspecified),32.7% (active)
4,Cc1cc(F)ccc1S(=O)(=O)Nc1ncnc2scc(-c3ccc(F)cc3)c12,-9.09%
5,Cc1ccnc(NS(=O)(=O)c2ccc(NC(=O)c3oc4ccc(F)cc4c3C)cc2)n1,-2.26%
6,C=CCC[C@@H](CCCCC)OC(=O)/C=C/[C@@H](O)[C@H](O)C[C@H](O)CC=C,32.8% (active)
7,CC(=O)Nc1ccc(SCC(=O)Nc2ccccc2Oc2ccccc2)cc1,-1.09%
8,O=C(NC1=CC(=O)c2ccccc2C1=O)c1ccccc1,101% (active)
9,O=C1NC[C@@H](CCCCN2CCN(CCc3ccc(O)cc3)C(=O)C2=O)N(CC2CCCCC2)C1=O,-7.64%
10,O=C(Cn1cnc2c(OCc3ccccc3)ncnc21)NCc1nc2ccccc2[nH]1,-9.89%
11,CC(C)c1ccc(Nc2ncccc2C#N)cc1,7.01%
12,CCCn1c(N)c(C(=O)CSc2nnc(Cc3cccs3)n2C2CC2)c(=O)[nH]c1=O,-3.09%
13,Cc1ccc(S(=O)(=O)N2[C@@H](c3ccc(Br)cc3)C(C(=O)O)=C[C@H]2CC2CCCC2)cc1,34.2% (active)
14,CCC(=O)N(C)C(c1ccccc1Cl)c1nnnn1-c1c(C)cccc1C (stereo unspecified),-4.14%
15,Cc1ccc(NC(=O)c2ccc(S(=O)(=O)NCC3CCCO3)cc2)cc1C (stereo unspecified),-7.16%
16,CCNC(=S)N1CCN(S(=O)(=O)c2ccc(Cl)s2)CC1,11.2%
17,CCCCOCCCNC(=O)C[C@@H]1C[C@@]2(C(=O)OCC)CCCC=C2N(CCC2=CCCCC2)C1=O,15.7%
18,Cc1ccc(-n2ncc(C(=O)NC3CC3)c2C2CCN(C(=O)OC(C)(C)C)CC2)c(C)c1,16%
